About 80 (0.02%) of roughly 330,000 compounds were called active. Calls follow the shape of the dose curve; as a rule, active = well fitted activation curve with a large enough effect; inconclusive = small, poorly fitted or top-dose-only effect; inactive = flat fitted curve, though single readings scatter. Many of the other results were omitted from the sample, so actives are more common in it than they were. Square brackets hold non-standard residues; d marks the D form. Peptide text beside a SMILES is read from it. * marks the point of attachment. PhAc = O=C(Cc1ccccc1)*
What follows are compounds tested against Beta-2 adrenergic receptor (Homo sapiens) (UniProt P07550) (assay: qHTS assay of beta-arrestin-biased ligands of beta2-adrenergic receptor). Conditions: beta-arrestin recruitment to beta2AR, cell-based reporter; series mostly up to 46.1 µM; activation: at the top concentration.
Chain of Beta-2 adrenergic receptor (Homo sapiens) (P07550 whole entry, looked up): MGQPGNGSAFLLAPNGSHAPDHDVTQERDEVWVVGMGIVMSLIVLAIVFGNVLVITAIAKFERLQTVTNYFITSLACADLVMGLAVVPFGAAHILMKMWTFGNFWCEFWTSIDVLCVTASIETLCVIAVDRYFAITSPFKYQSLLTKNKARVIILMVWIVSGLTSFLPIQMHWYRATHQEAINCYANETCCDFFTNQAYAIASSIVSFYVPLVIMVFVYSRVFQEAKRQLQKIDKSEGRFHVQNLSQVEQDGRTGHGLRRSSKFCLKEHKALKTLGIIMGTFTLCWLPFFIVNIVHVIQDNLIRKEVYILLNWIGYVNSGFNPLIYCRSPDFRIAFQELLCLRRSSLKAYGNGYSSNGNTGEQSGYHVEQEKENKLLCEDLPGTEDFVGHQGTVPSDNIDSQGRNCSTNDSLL
From the text: NIH Molecular Libraries Probe Production Network [MLPCN]
NIH Chemical Genomics Center [NCGC]
PI: Bryan Roth and Bob Lefkowitz
The concept of biased agonism is an emerging concept of molecular pharmacology which proposes that seven transmembrane receptors (7TMRs) or G protein-coupled receptors (GPCRs), exist in multiple signaling conformations and complexes and that ligands (either agonists or antagonists) can induce signaling biased responses for distinct signal transduction cascades.
Furthermore, accumulating evidence over the last decade has drawn attention to a novel function of beta-arrestins as signal transducers that scaffold various signaling molecules upon activation of 7TMRs. […] This beta-arrestin-biased signaling presumably leads to distinct physiological outcomes from those by G protein activation.
Additionally, the active receptor conformations which […] on this beta-arrestin signaling are likely different from those activating G protein signaling
The goal of this screening project will be to discover and optimize novel beta-arrestin-biased ligands for beta2-AR signaling. A luminescent cell-based assay for beta2-AR-mediated agonism, known as the Tango assay, has been validated in which ligand binding of a recombinant beta2-AR and subsequent recruitment of a recombinant beta-arrestin lead to the release of the transcriptional activator tTA, which upregulates transcription of a tTA-responsive luciferase gene. […] Compounds were screened as a concentration-titration series that ranged from 46 microM to 0.6 nM.
NCGC Assay Protocol Summary:
Tango cells were dispensed into white, solid, tissue-culture-treated 1536-well plates at 1500 cells/well in DMEM, containing 1% fetal bovine serum (FBS). Then, 23 nL of compounds or DMSO were delivered to each well using a pin tool. Plates were incubated at 37 degrees C, 5% CO2 for 18 hr. Then 2.5 uL luminescent substrate mix (in-house prepared: 150 mM Tris-Cl, pH 7.6, 3 mM MgCl2, 1% Triton X-100, 5 mM DTT, 0.5 mM CoA, 0.15 mM ATP, 0.44 mM D-luciferin, final concentrations) was added to each well. Plates were then incubated for 15 minutes at room temperature, and subsequently measured on a ViewLux plate reader for luminescent signal using a clear filter with a 10 second exposure and 2x binning. The %Activity was determined from the corrected luminescence values.
Concentration-response curves were fitted to the signals arising from the resulting luminescence. The concentration-effect curves were then classified based on curve quality (r2), response magnitude and degree of measured activity, and compounds were subsequently categorized based on their curve class.
Keywords: biased agonism, beta2-AR, beta-arrestin, GPCR, 7TMR, Tango, luminescence, MLSMR, MLPCN, NIH Roadmap, qHTS, NCGC
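Also: 0% = DMSO controls and full agonism = EC100 isoproterenol or metaproterenol; nearly all actives have a fitted effect of over 65% in size.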

activation, inactive:
CCOC(=O)CC1COCCN1C(=O)c1cc(COc2ccc(F)c(F)c2)on1 (configuration not stated) 0.384%
COC/C=C/C1=CC2=CC(=O)C(C)(OC(=O)CCC(=O)OC)C(=O)C2=CO1 (configuration not stated) 0.0713%
O=C(CCn1nnnc1CN1CCOCC1)N1CCC(c2ccccc2Cl)C1 (configuration not stated) -0.681%
CC(=O)Oc1ccc(-c2cccc(C(=O)N3CCCCC3)c2)cc1 -0.158%
CC1(C)CC(=O)C(C=NCc2cccnc2)=C(O)C1 0.219%
N#C/C(=C\c1cccnc1)C(=O)Nc1ccc(SC(F)F)cc1 -0.913%
COc1ccc(OC)c(CNC(=O)Cn2nc(C)c3c(C)n(-c4ccc(C)cc4)nc3c2=O)c1 -0.685%
Cc1ccc(NN=Nc2nc3c([nH]2)c(=O)n(C)c(=O)n3C)cc1 -0.313%
COc1ccc(CNC(=O)C(C)NCc2ccccc2Cl)cc1 (configuration not stated) 0.288%
O=C(Cc1ccc(Cl)cc1)NC(=S)Nc1ccccc1O -0.0954%
Cc1ccccc1CCNC(=O)C1CCC(=O)N(Cc2ccc(Cl)cc2)C1 (configuration not stated) -0.532%
CC(C)OCCCNC(=O)c1ccc(C2SCC(=O)N2Cc2ccco2)cc1 (configuration not stated) 0.272%
COc1ccc(Cl)cc1S(=O)(=O)N1CCC(O)(c2ccc(Cl)cc2)CC1 -0.567%
Cc1nc2scc(-c3cccs3)c2c(=O)n1N -1.83%
CCOc1ccc(OCC)c(NC(=O)CSc2nnc(Cn3cnc4ccccc43)n2C)c1 -0.211%
CC(OC(=O)CN1C(=O)c2ccccc2C1=O)C(=O)c1ccccc1 (configuration not stated) -0.0877%
COc1ccc(NC(=O)C2CCC(CNS(=O)(=O)c3csc(C(N)=O)c3)CC2)cc1OC (configuration not stated) 0.217%
C[C@H](CO)N1C[C@H](C)[C@@H](CN(C)C(=O)Nc2ccc3c(c2)OCO3)Oc2c(cccc2N(C)C)C1=O -0.0114%
Cc1ccc(CN2CCN(Cc3ccc(OCCO)cc3)CC2CCO)o1 (configuration not stated) -0.418%
Cc1nc2ccc(NC(=O)C3CCCCC3)cc2s1 -0.228%
CCCCOC(=O)Nc1nccs1 0.2%
CCOC(=O)Cn1c(O)c(N=NC(=O)CNC(=O)Cc2ccccc2)c2ccccc21 0.315%
CCCOc1ccc(-c2c(C(=O)N/N=C/c3ccco3)nnn2-c2nonc2N)cc1 -0.534%
O=C1CSc2ccc(S(=O)(=O)NCc3ccccc3)cc2N1 0.128%
CCN(c1ccccc1)S(=O)(=O)c1ccc(C(=O)Nc2ccccc2OC)cc1 0.146%
Cc1ccc(NC(=O)CS(=O)CC(=O)N(c2ccccc2)C(C)C(=O)NC2CCCC2)cc1 (configuration not stated) -0.262%
Cc1cccc(C(=O)NNC(=O)CSc2nnc(C(C)C)n2C)c1 0.405%
C/C=C/C(=O)Nc1nnc(C(C)C)s1 0.101%
COc1ccc(/C(O)=C2/C(=O)C(=O)N(CC3CCCO3)C2c2ccc(OC)c(OC)c2)cc1 (configuration not stated) -0.248%
C=C1CCN([C@H](C(=O)NCc2cc(OC)c(OC)c(OC)c2)C(C)C)S(=O)(=O)c2ccccc21 0.37%
O=S(=O)(O)CCN1CCOCC1 -0.0424%
COc1cc(C2C3=C(CCCC3=O)OC3=C2C(=O)CCC3)ccc1OCC(=O)Nc1ccccc1 -0.63%
CCCCN=C1N/C(=C\c2ccco2)C(=O)N1c1ccccc1 0.239%
COc1ccc(OC)c(NC(=O)c2sc3nc(C)cc(C)c3c2N)c1 0.456%
CSCC[C@H](NC(=O)NC1CCCC1)C(=O)O 0.222%
COc1ccc(OC)c(CNC(=O)c2cc(=O)[nH]c3ccc(S(=O)(=O)N4CCCC4)cc23)c1 0.0882%
CCCN1CCN(C(=O)Cn2ncc3ccccc32)CC1 -1.82%
CN(c1cccc(NC(=O)c2ccc(CN3CCc4ccccc4C3)cc2)c1)S(C)(=O)=O -0.688%
O=C(NCCc1ccc(C(F)(F)F)cc1)c1ccc2c(c1)OCO2 0.112%
NS(=O)(=O)c1cc2c(cc1Cl)NC(C(Cl)Cl)NS2(=O)=O (configuration not stated) -0.908%
O=C(CN(Cc1ccccc1)C(=O)c1ccc2c(c1)OCCO2)NCc1ccc2c(c1)OCO2 -0.348%
CC(C)C[C@@H](NC(=O)[C@H]1CCCN1C(=O)Cc1ccccc1)C(N)=O (PhAc-[dP]-[dL]-NH2) 0.667%
Cc1ccc(NC(=S)NCCc2ccc(Cl)cc2)c(C)c1 -0.056%
CCn1ccnc1CN1CCCC(C(=O)c2ccc3c4c(cccc24)CC3)C1 (configuration not stated) 7.21%
COc1ccc(C(C)=O)cc1CN1C(=O)NC2(CCCCC2C)C1=O (configuration not stated) -0.794%
O=S(=O)(NC1CCCCC1)c1ccc(F)c2ccccc12 -0.345%
CCSc1nc2c(c(=O)[nH]1)C(c1cccnc1)C(C(=O)OC(C)C)=C(C)N2 (configuration not stated) 2.44%
CCn1c(CC(=O)Nc2ccc(C)cc2)nnc1SCC(=O)Nc1nc(C)cs1 -1.04%
CC1(C)CC(N(Cc2ccccc2)C(=O)Cc2ccccc2)CCO1 (configuration not stated) 0.0559%
Cc1cc(S(=O)(=O)c2cc3ccc(O)c(C)c3oc2=O)ccc1F 0.271%
COc1cccc(N(CC(=O)NC2CCCC2)C(=O)CCCC(=O)Nc2ccccn2)c1 -0.143%
Cc1noc(C)c1C(=O)OCC(=O)N1CCN(S(=O)(=O)c2ccc3ccccc3c2)CC1 -0.677%

— PubChem BioAssay AID492947 (National Center for Advancing Translational Sciences (NCATS), 2010)
